Source: PubChem (several laboratories)
Most compounds without a hit are left out; they make up all but 2.4% or so of the library.
NRP1-CendR mod: NRP-1/CendR interaction modulation. O14786. FAM-RPARPAR peptide binding to NRP-1, fluorescence polarization. inhibition, % at 25 µM. 360,000 compounds, 0.85% hits. AID 602438;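 active means inhibition or corrected inhibition above about 18%, plus a signal ratio from 0.5 to 1.5, limit read from the data, passing the limit was not always enough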
A3A deaminase: inhibitors of human APOBEC3A DNA deaminase | recombinant A3A, FAM/TAMRA ssDNA deamination fluorescence | inhibition, % at 20 µM | 330,000 compounds, 0.41% hits | AID 493011;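 active means at least 40% inhibition at 20 µM here, with at most 30% in a related deaminase screen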;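 further: plate controls were A3A with DMSO for no effect and wells lacking A3A enzyme for full effect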
ADAM10 inh: inhibitors of human ADAM10. O14672. recombinant ADAM10, EDANS/DABCYL FRET peptide cleavage, 3 h. inhibition, % at 7 µM. 370,000 compounds, 0.62% hits. AID 720582;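 active means inhibition above a per-campaign cutoff equal to the mean of compounds falling between control-based bounds plus 3 SD, cut at about 20% in these data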;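 further: 0% = DMSO wells while the 100% control is not disclosed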
Target sequence (O14672 214-748 limits assumed): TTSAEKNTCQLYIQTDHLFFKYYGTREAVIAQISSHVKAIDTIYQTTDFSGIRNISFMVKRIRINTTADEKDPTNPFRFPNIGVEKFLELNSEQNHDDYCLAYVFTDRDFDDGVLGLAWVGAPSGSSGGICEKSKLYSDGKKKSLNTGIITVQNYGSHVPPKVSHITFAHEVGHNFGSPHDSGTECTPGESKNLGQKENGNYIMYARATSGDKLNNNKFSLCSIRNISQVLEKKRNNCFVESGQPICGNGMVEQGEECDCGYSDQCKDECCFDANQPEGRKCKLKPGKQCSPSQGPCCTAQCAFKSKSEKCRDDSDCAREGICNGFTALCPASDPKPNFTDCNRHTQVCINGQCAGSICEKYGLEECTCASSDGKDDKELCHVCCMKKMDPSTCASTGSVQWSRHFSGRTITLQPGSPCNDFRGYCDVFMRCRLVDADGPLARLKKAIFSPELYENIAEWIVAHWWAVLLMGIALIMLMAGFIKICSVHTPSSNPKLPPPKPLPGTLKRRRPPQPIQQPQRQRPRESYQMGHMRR
ADAM17 inh: inhibitors of human ADAM17. P78536. recombinant ADAM17, EDANS/DABCYL FRET peptide cleavage. inhibition, % at 6.95 µM. 370,000 compounds, 0.83% hits;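 active means inhibition above the mean of compounds lying between control limits plus 3 SD, set per campaign, cut at about 8.5% in these data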;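 further: 0% = DMSO-only wells as the low control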
A3G deaminase: APOBEC3G (human) deaminase inhibition; Q9HC16; recombinant A3G, ssDNA deamination FAM/TAMRA fluorescence; 330,000 compounds, 0.28% hits; AID 493012; inhibition, % at 20 µM;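 active means inhibition of at least 40% at 20 µM, with no more than 30% in the related APOBEC3A deaminase screen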;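 further: plate controls were DMSO wells with A3G for no effect and wells lacking A3G enzyme for full effect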
ADAM10 confirm: human ADAM10 inhibition, confirmation | ADAM10 QFRET peptide cleavage, EDANS fluorescence | shares compounds with ADAM10 inh | inhibition, % at 6.95 µM | 2,100 compounds, 1% hits;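 active means inhibition above about 20% chosen separately for each screening run, limit read from the data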;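 further: 0% = DMSO wells and 100% = marimastat wells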
ADAM17 counter: counter-screen for ADAM10 exosite inhibitors: inhibitors of human ADAM17. ADAM17 QFRET peptide cleavage, EDANS fluorescence. 2,100 compounds, 0.5% hits. shares compounds with ADAM10 inh. inhibition, % at 6.95 µM;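 active means mean triplicate inhibition above the solvent-only control wells' mean plus 3 SD, cut at about 12% in these data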;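 further: 0% = DMSO wells and 100% = marimastat wells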
An asterisk follows results filed as active.

What do the screens show for `Cc1ccc(C2(c3ccc(C)cc3)CC2C(=O)Nc2ccc([N+](=O)[O-])cc2O)cc1` (centres undefined)?
NRP1-CendR mod: 1; A3A deaminase: 5; ADAM10 inh: 42*; ADAM17 inh: 19*; A3G deaminase: 1; ADAM10 confirm: 11; ADAM17 counter: 4

Results for O=C(CN1CCCC1)OCCCc1ccccc1 ?
NRP1-CendR mod: -6; A3A deaminase: -4; ADAM10 inh: 15; ADAM17 inh: -1; A3G deaminase: -6

Results for O=C(N[C@@H](Cc1ccccc1)C(=O)OCc1ccccc1)c1nc[nH]c1C(=O)NCc1ccccc1 ?
NRP1-CendR mod: 4; A3A deaminase: 2; ADAM10 inh: 21*; ADAM17 inh: 8; A3G deaminase: 14; ADAM10 confirm: 7; ADAM17 counter: 2

What do the screens show for `CC(=O)Nc1cccc(C(=O)OC(C(=O)c2ccc(C)cc2)c2ccccc2)c1` (centres undefined)?
NRP1-CendR mod: -8; A3A deaminase: -3; ADAM10 inh: 25*; ADAM17 inh: 7; A3G deaminase: -4; ADAM10 confirm: 5; ADAM17 counter: 2

How did Cc1ccc(C2(c3ccccc3)NC(=O)N(CC(=O)NCc3ccccc3)C2=O)cc1C (centres undefined) do in these assays?
NRP1-CendR mod: 8; A3A deaminase: 15; ADAM10 inh: 23*; ADAM17 inh: 8; A3G deaminase: 0; ADAM10 confirm: 3; ADAM17 counter: 1

Results for CN(Cc1ccc(F)cc1)C(=O)CN1C(=O)C2(OCCCO2)c2ccccc21 ?
ADAM10 inh: -4; ADAM17 inh: -2

What do the screens show for `Cc1ccc(S(=O)(=O)NCC2CCN(C(=O)C(=O)c3cccs3)CC2)cc1`?
ADAM10 inh: -10; ADAM17 inh: -5

What do the screens show for `N#C/C(=N\Nc1cccc(Cl)c1)C(=O)c1ccccc1`?
NRP1-CendR mod: -6; A3A deaminase: -2; ADAM10 inh: 20*; ADAM17 inh: 8; A3G deaminase: 0; ADAM10 confirm: -1; ADAM17 counter: -1

What do the screens show for `COC(=O)C1=C(C)N(Cc2ccc(Cl)cc2)C(=S)NC1c1ccc(Cl)cc1` (centres undefined)?
ADAM10 inh: 5; ADAM17 inh: 0

How did COC(=O)C1CN(Cc2cn(CCC3OCCO3)nn2)CCS(=O)(=O)N1Cc1ccc(F)cc1 (centres undefined) do in these assays?
ADAM10 inh: -9; ADAM17 inh: -5

What do the screens show for `O=C(NCc1cn(-c2ccccc2)nc1-c1ccc(F)cc1)c1cccc([N+](=O)[O-])c1`?
NRP1-CendR mod: 22; A3A deaminase: -4; ADAM10 inh: 21*; ADAM17 inh: 9; A3G deaminase: -9; ADAM10 confirm: 7; ADAM17 counter: 2

Results for Clc1ccccc1CSc1nnc(-c2ccccn2)n1Cc1ccco1 ?
NRP1-CendR mod: -7; A3A deaminase: -1; ADAM10 inh: 21*; ADAM17 inh: 8; A3G deaminase: -5; ADAM10 confirm: 1; ADAM17 counter: 0

Results for CCO[C@H]1OC(C(=O)NCc2ccccc2)=C[C@@H](c2cn(C(C)=O)c3ccccc23)[C@@H]1CCCO ?
NRP1-CendR mod: 12; A3A deaminase: 0; ADAM10 inh: 26*; ADAM17 inh: 3; A3G deaminase: -3; ADAM10 confirm: 4; ADAM17 counter: 2

Results for O=C(CC(c1ccccc1)c1ccccc1)Nc1ccc(Cl)cn1 ?
NRP1-CendR mod: 5; A3A deaminase: -4; ADAM10 inh: 23*; ADAM17 inh: 14*; A3G deaminase: -6; ADAM10 confirm: 2; ADAM17 counter: 1

What do the screens show for `O=S1(=O)c2ccc(N3CCSCC3)cc2Oc2ccccc2CN1Cc1cn(Cc2ccc(C(F)(F)F)cc2)nn1`?
ADAM10 inh: 20*; ADAM17 inh: -1; ADAM10 confirm: 10; ADAM17 counter: 3

How did O=C(NC1CCCc2ccccc21)c1cccc(S(=O)(=O)N2CCN(c3ccccc3)CC2)c1 (centres undefined) do in these assays?
NRP1-CendR mod: 6; A3A deaminase: 7; ADAM10 inh: 20*; ADAM17 inh: 9.5*; A3G deaminase: 4; ADAM10 confirm: 9; ADAM17 counter: 2

How did CN1C(=O)c2ccc(N3CCCC3)cc2C1=O do in these assays?
NRP1-CendR mod: -3; A3A deaminase: -7; ADAM10 inh: -51; ADAM17 inh: -13; A3G deaminase: -7

Results for CN(C(=O)c1cncc(Br)c1)c1c(N)n(Cc2ccccc2)c(=O)[nH]c1=O ?
NRP1-CendR mod: -2; A3A deaminase: 1; ADAM10 inh: 82*; ADAM17 inh: -1; A3G deaminase: -4; ADAM10 confirm: 1; ADAM17 counter: 0

What do the screens show for `N#CC1=C(N)NC(SCc2ccc(Br)cc2)=C(C#N)C12CCCCC2`?
NRP1-CendR mod: -2; A3A deaminase: 0; ADAM10 inh: 25*; ADAM17 inh: 8; A3G deaminase: -1; ADAM10 confirm: 9; ADAM17 counter: 2

Results for CCN(c1ccccc1)S(=O)(=O)c1ccc(N2CCN(c3ccc(O)cc3)CC2)nc1 ?
NRP1-CendR mod: -144; A3A deaminase: -1; ADAM10 inh: 25*; ADAM17 inh: 3; A3G deaminase: 22; ADAM10 confirm: 6; ADAM17 counter: 1

What do the screens show for `CC(Nc1ccc(Cl)cc1)c1cc(Cl)ccc1O` (centres undefined)?
NRP1-CendR mod: 2; A3A deaminase: -1; ADAM10 inh: 23*; ADAM17 inh: 8; A3G deaminase: -7; ADAM10 confirm: 3; ADAM17 counter: 1

Results for O=C(CC1CCCC1)N1CCN(S(=O)(=O)c2c(F)cccc2F)CC1 ?
NRP1-CendR mod: 4; ADAM10 inh: -9; ADAM17 inh: -2

How did O=C(COC(=O)CCc1nc2ccccc2s1)Nc1ccc(Cl)cn1 do in these assays?
NRP1-CendR mod: -3; A3A deaminase: -4; ADAM10 inh: 24*; ADAM17 inh: -2; A3G deaminase: -10; ADAM10 confirm: 1; ADAM17 counter: 0

How did COc1ccc2nc(-c3ccco3)c(-c3ccco3)nc2c1 do in these assays?
NRP1-CendR mod: -17; A3A deaminase: 92; ADAM10 inh: -144; ADAM17 inh: -48; A3G deaminase: 83

What do the screens show for `COCc1cn(-c2ccc3c(c2)[C@]2(CC(=O)N(C)C2c2ccccc2)C(=O)N3CC(C)C)nn1` (some centres undefined)?
ADAM10 inh: 2; ADAM17 inh: 0

What do the screens show for `CCN(Cc1ccccc1)C(=O)c1ccc(SC)cc1OC`?
NRP1-CendR mod: 5; A3A deaminase: 3; ADAM10 inh: -1; ADAM17 inh: -3; A3G deaminase: 1
